Source: PubChem BioAssay (The Scripps Research Institute Molecular Screening Center)
PAFAH1B2 inh – inhibitors of human PAFAH1B2; P68402; recombinant PAFAH1B2, FP-rhodamine activity probe, fluorescence polarization; inhibition, % at 3.39 µM; 1.2% of 340,000 active;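 active = inhibition above the mean of all tested compounds plus 3 SD, cut at about 24% in these data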
pPAFAH inh – inhibitors of human plasma PAF acetylhydrolase (pPAFAH); 1.5% of 330,000 active; AID 463082; Q13093; recombinant pPAFAH, FP-rhodamine probe fluorescence polarization; inhibition, % at 3.39 µM;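 active = inhibition above the mean inhibition across the screen plus 3 SD, cut at about 25% in these data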;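 note: inhibitors block binding of the rhodamine activity-based probe so polarization drops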
ZTA counter – counter-screen for EBNA-1 inhibitors: inhibitors of Epstein-Barr virus ZTA; inhibition, % at 11 µM; AID 2234; P03206; ZTA-DNA binding, fluorescence polarization; 0.15% of 320,000 active; in the data active = inhibition above about 33%
Target sequence (P03206 whole entry, looked up): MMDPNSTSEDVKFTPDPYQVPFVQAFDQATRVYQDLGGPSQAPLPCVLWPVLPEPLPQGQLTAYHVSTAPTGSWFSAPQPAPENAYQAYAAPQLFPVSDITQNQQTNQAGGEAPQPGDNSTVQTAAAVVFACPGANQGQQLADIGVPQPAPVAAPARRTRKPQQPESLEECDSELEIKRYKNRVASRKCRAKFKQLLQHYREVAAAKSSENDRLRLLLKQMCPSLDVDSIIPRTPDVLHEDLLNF
EBNA-1 inhibitor – blocks EBNA-1 binding to DNA; EBNA-1 DNA binding, fluorescence polarization; inhibition, % at 14.8 µM; 0.34% of 300,000 active; in the data active = inhibition above about 28%
PAFAH2 inh – PAFAH2 (human) inhibition. Q99487. recombinant PAFAH2, FP-rhodamine activity probe, fluorescence polarization. inhibition, % at 3.39 µM. 0.99% of 340,000 active;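 active = inhibition above the mean over all tested compounds plus 3 SD, cut at about 30% in these data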;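 note: inhibitors block probe labeling of enzyme so polarization drops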
PAFAH1B3 FP inh – inhibitors of human PAFAH1B3; Q15102; recombinant PAFAH1B3, FP-rhodamine probe, fluorescence polarization; inhibition, % at 3.39 µM; 0.28% of 340,000 active; AID 492972;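 active = inhibition above the screen-wide average of all tested compounds plus 3 SD, cut at about 25% in these data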
Target sequence (Q15102 whole entry, looked up): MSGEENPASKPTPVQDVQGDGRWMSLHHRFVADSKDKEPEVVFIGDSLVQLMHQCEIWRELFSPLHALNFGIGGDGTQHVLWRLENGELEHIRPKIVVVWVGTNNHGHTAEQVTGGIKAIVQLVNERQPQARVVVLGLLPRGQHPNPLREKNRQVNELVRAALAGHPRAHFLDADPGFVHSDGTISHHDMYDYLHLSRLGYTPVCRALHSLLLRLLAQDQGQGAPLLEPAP
A number is an active result; - = inactive; . = no result given. Sampled rows, rich in hits. Any-hit rate of the full collection: about 2.9%.

SMILES	PAFAH1B2 inh	pPAFAH inh	ZTA counter	EBNA-1 inhibitor	PAFAH2 inh	PAFAH1B3 FP inh
Cc1ccccc1CNC(=O)CCC(=O)N1CCOc2ccc(Cl)cc21	-	-	-	-	-	-
COCCCn1c(=O)c2ccccc2n(Cc2ccccc2)c1=O	-	-	-	-	-	-
CC(=O)Nc1ccc(N2C(=O)c3cccc4c(O)ccc(c34)C2=O)cc1	-	-	-	-	-	-
O=C(O)c1cc(S(=O)(=O)Nc2ccc(N3CCCCC3)cc2)ccc1Cl	-	-	-	-	-	-
Cc1csc(SCC(=O)NCCc2ccc(Cl)cc2)n1	32	-	-	-	-	-
Clc1ccc(/C=C/c2ncc[nH]2)c(Cl)c1	-	-	-	-	-	-
CC(NC(=O)c1ccco1)C(=O)OC(C)C(=O)NCc1ccccc1 (configuration not stated)	-	-	-	-	-	-
CCc1cccc(NC(=O)c2ccc(NS(=O)(=O)c3c(C)noc3C)cc2)c1	-	28.8	-	-	-	-
COc1cc(C2C(C#N)=C(N)Oc3c2ccc2ccccc32)ccc1OCC(=O)Nc1ccc(C)cc1 (configuration not stated)	-	28	-	-	-	-
CCCC[C@@H](CNC)NC[C@H](Cc1ccc(O)cc1)NCCc1ccc(OCC)cc1	-	-	-	-	-	-
CCC1COC(c2cccn2Cc2ccc(Cl)cc2)=N1 (configuration not stated)	-	28.4	-	-	-	-
Cc1cc(C(=O)N/N=C2\CC(=O)c3ccccc32)c(C)n1-c1ccccc1	-	31	-	-	-	-
C/C(=N\OCC(=O)OCC(=O)NC(=O)c1ccccc1)c1ccc2c(c1)OCO2	-	-	-	-	-	-
Cc1ccc(NC(=O)CCn2ccc([N+](=O)[O-])n2)nc1	-	-	-	-	-	-
CC(C)c1ccc(S(=O)(=O)/N=C2\C=C(NS(=O)(=O)c3ccccc3)C(=O)c3ccccc32)cc1	-	26.4	-	-	-	-
COc1ccc([C@H]2CC(=O)C=C(/C=C/c3ccccc3)C2)cc1OC	-	-	-	.	-	-
O=[N+]([O-])c1cc(Cl)c(Cl)c(Cl)c1Cl	-	-	-	.	-	-
CN1CCN(S(=O)(=O)c2ccc(Sc3nnnn3-c3ccccc3)c([N+](=O)[O-])c2)CC1	38.5	-	-	-	-	-
CCOC(=O)c1cc(C#N)c(SCC(=O)Nc2ccc(C(C)=O)cc2)[nH]c1=O	-	-	-	-	-	-
CCOC(=O)c1cccc(NC(=O)CSc2nnc(C)n2CC2CCCO2)c1 (configuration not stated)	-	-	-	-	-	-
Cc1ccc(N=Nc2ccc3ccccc3c2O)cc1	86	-	-	-	35	52
O=C(C[C@@H]1C/C=C\C[C@@H](Cc2ccc(F)cc2)C(=O)OC[C@@H](Cc2ccccc2)NC1=O)N[C@H](CO)Cc1ccccc1	-	-	.	.	-	-
COc1cc(/C=C/C(=O)OCC(=O)NCCN2C(=O)CSC2=O)ccc1OCC#N	-	-	-	.	-	-
Oc1ccc(NCc2ccccc2OCc2ccccc2)cc1	-	26.5	-	-	-	-
COc1ccc(N=CC2=C(Nc3ccc(OC)cc3)c3c(C)nn(-c4ccccn4)c3CC2)cc1	.	54	-	-	.	.
SMILES	PAFAH1B2 inh	pPAFAH inh	ZTA counter	EBNA-1 inhibitor	PAFAH2 inh	PAFAH1B3 FP inh
Cc1ccc(Oc2c(CO)c(-c3ccccc3)nn2C)cc1	-	-	-	-	-	-
O=C(Cc1ccc(Cl)cc1)NNC(=O)C(=O)NC1CCCCC1	27	-	.	.	-	-
C(=N\NC1=NCCN1)/c1ccncc1	-	-	-	-	-	-
CC(C)CNC(=O)c1cc(=O)[nH]c2ccc(S(=O)(=O)Nc3ccc(F)cc3)cc12	-	27.5	-	-	-	-
CCOc1ccc(CN(CC)C(=O)c2ccc3c(c2)[nH]c(=O)c(=O)n3CC)cc1OC	-	-	-	-	-	-
COc1ccc(-c2csc(NC(=O)C3CC(=O)N(c4ccc5c(c4)OCCO5)C3)n2)cc1 (configuration not stated)	-	25	-	-	-	-
Cc1ccc(C)c(NC(=O)CN(C)C(=O)c2ccc3[nH]c4c(c3c2)CC(C)CC4)c1 (configuration not stated)	40	-	-	-	-	-
O=S(=O)(NCCc1ccccc1)c1ccc(Br)cc1	28	-	-	-	-	-
O=c1[nH]c2c(s1)C(c1ccccc1)C1C3CCC(C3)C1S2 (configuration not stated)	40.7	-	-	-	-	-
O=C(NCCN1CCN(Cc2ccccc2)CC1)c1ccc(CS(=O)(=O)c2ccc(Br)cc2)o1	-	-	-	-	-	-
CC(/C=C1\SC(=S)N(NS(=O)(=O)c2ccc(C)cc2)C1=O)=C\c1ccccc1	28	-	-	-	-	-
COc1cc(NC(=O)c2ccc(OC)c([N+](=O)[O-])c2)ccc1NC(=O)c1ccco1	-	-	-	-	-	-
COc1ccc(NC(=O)Cc2c(F)cccc2Cl)c(OC)c1	-	-	-	-	-	-
COc1cc(/C=C2\SC(=O)N(c3cccc(Cl)c3)C2=O)cc([N+](=O)[O-])c1O	-	.	.	.	52	-
Cc1ccc(NC(=O)N[C@H](C(=O)O)C(C)C)c(C)c1	-	-	-	-	-	-
O=C(NCc1ccc2c(c1)OCO2)c1ccc(CS(=O)(=O)Cc2cccc(Cl)c2)o1	-	25.0	-	-	-	-
O=C(N/N=C/c1ccoc1)c1cc(Br)ccc1O	-	33	-	-	-	-
O=C(COC(=O)c1ccc([N+](=O)[O-])cc1)NCCC1=CCCCC1	-	-	.	.	-	-
C/C(=N\O)C1/C(=N/O)CC2C1C2(C)C (configuration not stated)	33.7	-	-	-	-	-
O=C(CN1CCN(c2ccc(F)cc2)CC1)c1ccc(O)cc1O	-	-	-	-	-	-
Cc1ccc(NS(=O)(=O)c2ccc(C(=O)NCc3ccccn3)cc2)cc1	-	30.6	-	-	-	-
O=C(NCCCn1ccnc1)C1CCCN(S(=O)(=O)c2ccc(F)cc2)C1 (configuration not stated)	-	-	-	-	-	-
O=C(O)c1[nH]c2ccccc2c1-c1ccccc1	-	-	-	-	-	-
Cc1ccc(NC(=O)CSC2=C(C#N)C(c3ccco3)CC(=O)N2)cc1 (configuration not stated)	-	-	-	-	-	-
NC(=NCCc1ccc(Cl)cc1)NS(=O)(=O)c1ccc(F)cc1	49	-	-	-	-	-
N#Cc1c(-c2ccccc2)nc(SCC(=O)Nc2ccc(OC(F)(F)Cl)cc2)[nH]c1=O	79	-	-	-	-	-
Oc1ccc(N2CCN(C(=S)NCCc3ccccc3)CC2)cc1	-	29.3	-	-	-	-
CCOC(=O)C1Nc2ccc(OC(F)(F)F)cc2C2C=CCC12 (configuration not stated)	-	-	-	-	-	-
CNC(=O)COC(=O)c1ccc(NC(=O)CC#N)cc1	-	-	-	-	-	-
CC(CNS(=O)(=O)c1ccc2c(c1)NC(=O)CCS2)c1ccccc1 (configuration not stated)	39	27	-	-	-	-
